Experimental data taken from ChEMBL document CHEMBL4513146, “CO-ADD screening of Karazin Kharkiv National University (Ukraine) compounds”.
Measured potencies and affinities stand elsewhere.

How the values were obtained:
Staphylococcus aureus = conditions: Concentration 32 ug.mL-1;; ASSAY_TEST Inhibition of Bacterial Growth; detection method Absorption (OD600); MEDIA CAMHB; plate type 384well; NBS; CORNING #3640; time 18 hr
Escherichia coli = conditions: Concentration 32 ug.mL-1;; ASSAY_TEST Inhibition of Bacterial Growth; detection method Absorption (OD600); MEDIA CAMHB; plate type 384well; NBS; CORNING #3640; time 18 hr

| SMILES | Inhibition (Staphylococcus aureus) | Inhibition (Escherichia coli) |
| --- | --- | --- |
| O=c1n(Cc2cc(F)cc(F)c2)nc2ccc(-c3ccccc3)nn12 | 8.62% | -1.58% |
| O=C(Cn1nc2c3sc(N4CCCC4)nc3ncn2c1=O)Nc1ccccc1Cl | 4.77% | -9.42% |
| Cc1ccc(-c2cc3c4nnc(SCC(=O)Nc5cccc(Br)c5)n4ccn3n2)cc1 | 5.15% | -4.56% |
| CC(C)c1nnc2c(SCC(=O)N3CCN(c4ccccc4F)CC3)nc3ccccc3n12 | -2.06% | -6.39% |
| O=S(=O)(c1cccn2cnnc12)N(Cc1cccc(F)c1)c1cccc(Cl)c1 | 6.21% | -7.43% |
| O=S(=O)(c1ccc2nncn2c1)N(Cc1cccc(F)c1)c1ccc(F)c(F)c1 | 3.37% | -6.8% |
| CCCN(C)c1nccn2c(=O)n(CC(=O)Nc3cccc(C(C)=O)c3)nc12 | 10.12% | -7.5% |
| Cc1ccc(Oc2nc3ccccc3n3c(=O)n(CC(=O)Nc4ccccc4C(F)(F)F)nc23)cc1 | 11.78% | 1.07% |
| Cc1ccc(-c2ccc3nnc(CCC(=O)N4CCN(C(=O)c5ccco5)CC4)n3n2)cc1C | 7.73% | -0.43% |
| COc1cccc(CSc2nnc3c(=O)n(-c4ccccc4OC)ccn23)c1 | -2.45% | 1.01% |
| CCOc1ccc(C(=O)Cn2nc3n(CCC(C)C)c(=O)c4sccc4n3c2=O)cc1 | 6.67% | 3.25% |
| Cc1cccc(N(Cc2ccccc2)S(=O)(=O)c2cccn3c(C)nnc23)c1 | 19.49% | -3.05% |
